This is an account of results in ChEMBL document CHEMBL4513216, “Probing the Open Global Health Chemical Diversity Library for Multistage-Active Starting Points for Next-Generation Antimalarials” (ACS Infect Dis, 2020).

The campaign covered roughly 69,000 compounds. About 8,600 (12%) showed an effect of 50% or more. Shown is part of a subset that was picked to be rich in strong results.

The assay concerns Plasmodium berghei. In words: Screen against P. berghei liver stage (PbLuc), transformed with Luciferase, at 10uM. The following applies: tested at 10 uM. Format: functional, HepG2.
Turning to `Cc1ccc(C(=O)NCCCn2cncn2)c(=O)[nH]1`, the INHIBITION worked out at 4.41%. To `Cc1c[nH]nc1C1CCCCN1C(=O)CCn1nccc1C` (configuration not stated) belongs 57.5%; to `Cc1nc(CN2CCCC(NCc3nc4ccccc4s3)C2)no1` (configuration not stated), 29.2%. To `CCNC(=O)C(C)NC(=O)Nc1ccccc1Cl` (configuration not stated) belongs 62.9%; to `CC1CCCN(Cc2c(C3CC3)[nH]c3ncccc23)C1` (configuration not stated), 19.6%; to `COCC1CN(C(C)=O)CCN(c2cc(C)ncn2)C1` (configuration not stated), 24.4%.

Consider `CCCn1c(C)c(CC(=O)NCCOC)c2c1CC(C)(C)CC2=O`, for which the INHIBITION is listed as -3.72%. As to `CCCn1cc(-c2cc(-c3c[nH]cn3)c(C#N)c(N)n2)c(C)n1`, the INHIBITION is recorded as -8.47%. With `Cc1noc(C)c1CN1Cc2cn(C)nc2C(COCC2CC2)C1` (configuration not stated) the figure was 48.6%; with `Cc1noc(C)c1CN1CCC(N(C)Cc2noc(C(C)C)n2)C1` (configuration not stated), 29.8%; with `Cc1c(C(=O)NC2CCCC2)nnn1-c1ccccc1`, -133%. For the compound `CN(CCOc1cccc(CN)c1)C1CCOCC1`, the INHIBITION is 0%. With `COCC(=O)N1CCC(Cc2nccnc2-c2c(C)n[nH]c2C)C1` (configuration not stated) the figure was 17.4%; with `Cc1ncc(-c2ccncc2)c(C2CCCN(C(=O)c3ccno3)C2)n1` (configuration not stated), 18.505%. In the case of `Cc1ccoc1C(=O)N1C[C@H]2CCC[C@@]2(COCc2ccncc2)C1`, the INHIBITION amounted to 41.8%.

Turning to `COCC(O)CN1CC(C)(C)CN(C(=O)CCc2ccccc2)CC1=O` (configuration not stated), the INHIBITION is -39.8%. To `Cn1cc(Br)c(=O)c(NS(=O)(=O)c2ccccc2F)c1` belongs -1.38%. `O=c1cc(CSc2nnc[nH]2)nc2sc3c(n12)CCCC3`: the INHIBITION is reported as 16.5%.

On to `Cn1cnc2c1C(C(=O)N1CCOCC1)N(C(=O)c1ccccc1)CC2` (configuration not stated), for which the INHIBITION was determined as -31.6%. To `O=C1CC[C@@H](CN(Cc2ccncc2)Cc2nc(CC3CC3)no2)N1` belongs 36.6%. With `COc1ccc(CN(Cc2cncn2C)CC2CCCO2)cc1` (configuration not stated) the figure was 35.2%.

Consider `c1ncn(CC2CCCN2Cc2csc(C3CCCCC3)n2)n1` (configuration not stated), for which the INHIBITION amounted to 23.5%. Turning to `CCc1nn(-c2cc(Oc3cc(C)ccc3C)nc(C)n2)c(N)c1C#N`, the INHIBITION is given as 64.9%.

For `c1cnc(N2CCC3(CC2)CN(CC2CC2)c2ccccc23)nc1`, the INHIBITION is on record as 83.2%.

For the compound `CCN1C(=O)CCC12CCCN(Cc1nccs1)CC2` (configuration not stated), the INHIBITION stood at 59.7%. To `Cc1ccc(CNC(=O)CN2CCOC(Cn3cccn3)C2)s1` (configuration not stated) belongs -45.4%; to `CCOCc1ccccc1NC(=O)NCC(C)(O)c1cc(C)oc1C` (configuration not stated), 85.5%; to `Cc1ccccc1C1CCN(CCn2cc(-c3nccs3)nn2)C1` (configuration not stated), 4.15%. With `O=C(C1=CCCC1)N1CCC2(CC1)CC(Oc1cccnc1)CO2` (configuration not stated) the figure was 41.3%; with `COCC1CN(Cc2ccoc2)Cc2cn(CC3CCCC3)nc21` (configuration not stated), 34.6%; with `CNC(=O)C1(CCCc2ccccn2)CN(Cc2nccn2C)C1`, -40.1%.

For `CC(C)OCc1nn(CC2CC2)c2c1CN(Cc1ccco1)CC2`, the INHIBITION is given as -107%. With `C[C@@H]1CN(C(=O)c2ccccc2F)C[C@]12CCN(CCN(C)C)C2=O` the figure was 11.2%; with `O=C(COc1ccc2c(c1)OCO2)NCc1ccco1`, 31.135%. As to `CN(Cc1cccc(C(N)=O)c1)c1ncc(C#N)cc1Cl`, the INHIBITION is listed as 61.1%. In the case of `CNc1cc(C)nc(NC2CCCN(C3Cc4ccccc4C3)C2)n1` (configuration not stated), the INHIBITION is 79.4%. To `O=C1CCOC[C@]2(CN(Cc3ccccc3)C[C@H]2c2ccccc2)N1` belongs 37.1%; to `Cc1nn(C)c(C)c1-c1cnc(CC2CCNC2)cn1` (configuration not stated), -22.3%; to `COCCN1CCC(CN(CC2CCCO2)C(=O)C2CCOCC2)CC1` (configuration not stated), 29.9%. As to `O=C(NCCc1ccc(Cl)s1)NCc1nnc2n1CCC2`, the INHIBITION came to 53.8%.

Consider `CC(NC(=O)CCCOc1ccc(F)cc1)c1nnc2n1CCC2` (configuration not stated), for which the INHIBITION stood at -12.2%.

As to `Cc1ccc(OCCN2CCC(c3ccnn3CCO)CC2)cc1`, the INHIBITION was found to be 19.6%. Regarding `CC(C)c1nccn1-c1cncc(C2CCCN2Cc2cccnc2)n1` (configuration not stated), the INHIBITION came to 27.6%. With `CCOCC(=O)NCC1Cn2nnc(-c3cccc(F)c3)c2CO1` (configuration not stated) the figure was 38.5%.

As for `COC(=O)c1ccc(N2CCN(C(=O)C3CC3)C(C)C2)cc1` (configuration not stated), the INHIBITION worked out at 31.6%. To `Cn1ncc(NC(=O)Cn2cc(-c3ccc(F)cn3)cn2)n1` belongs 77.9%; to `CC(c1ccco1)N(C)C(=O)NCCOc1ccc(C#N)cc1` (configuration not stated), 5.94%. Turning to `COc1c(CNCCNC(=O)c2ccc(C)cc2)c(C(C)C)nn1C`, the INHIBITION came out at -79.3%. With `CCNc1nc2cn(-c3ccc(Cl)cc3)c(=O)c-2c[nH]1` the figure was -64.5%; with `CCC(=O)NCCc1cc(N2CCN(C(C)=O)CC2)nc(C2CC2)n1`, 51.2%. With `CC(O)c1cn(Cc2ccccc2)nn1` (configuration not stated) the figure was -1.84%; with `CCN(C)c1ncnc2c1CCN(C(=O)COC)CC2`, -12.1%; with `CN1CC(=O)N(c2ccsc2)CC12CCN(C(=O)Nc1ccccc1)C2` (configuration not stated), 1.94%. With `CCC1CN(C)c2ccccc2CN1C(=O)Nc1ccc(C)cc1` (configuration not stated) the figure was 14%; with `Cc1nc(NC(=O)CN2CCOC(Cn3cccn3)C2)sc1C` (configuration not stated), 60.4%. `c1cc(CN2Cc3nnn(CC4CC4)c3C(COCC3CC3)C2)co1` (configuration not stated): the INHIBITION came out at 29.6%.

On to `O=C1CC2(CCN(Cc3ccoc3)CC2)CN1Cc1cc(F)cc(F)c1`, for which the INHIBITION is reported as 73.4%.
